Drawing on PubChem BioAssay, this text covers z-score and composite z-score for 13 compounds.

Active and inactive are the calls of the source.

Assay [1] is described as follows: optical density shifts of acrAB sulA E. coli – strain DRC41, OD650, 48 h, E. coli filamentation inducer project, primary screen (AID 1152).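 Further: E. coli MC1000 strain DRC41 lacking acrAB efflux pump and sulA.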 Conditions: higher = more signal, called active from +8 up or from −8 down.
Assay [2] is described as follows: probe aLefty1 binding on compound microarray – biochemical, small-molecule microarray, 635/667 nm fluorescence, primary screen (AID 1153).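 Further: score merges spot fluorescence with signal-to-noise ratio from the scanned slide images.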 Conditions: higher = more signal.
A short description of assay [3]: plasmodial surface anion channel blockers, osmotic lysis – cell-based, P. falciparum Indochina, OD700, 1 h, primary screen (AID 1154). The note with it: P. falciparum Indochina infected RBC osmotic lysis, higher = more signal, called active from +8 up or from −8 down.
Assay [4] is described as follows: plasmodial surface anion channel blockers, osmotic lysis – cell-based, P. falciparum Indochina, OD700, 2 h, primary screen (AID 1155).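 Further: lysis reports solute entry through the parasite surface anion channel PSAC.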 The note with it: P. falciparum Indochina infected erythrocytes, higher = more signal, called active from +8 up or from −8 down.
Assay [5] in a line: changes in parasitized red cell lysis, either direction – P. falciparum Indochina, OD700, 3 h, PSAC antagonist project, primary screen (AID 1156). Conditions: P. falciparum-infected erythrocytes, osmotic lysis, higher = more signal, called active from +8 up or from −8 down.
Assay [6] can be described thus: plasmodial surface anion channel blockers, osmotic lysis – cell-based, P. falciparum Indochina, OD700, 18 h, primary screen (AID 1157). Conditions: P. falciparum Indochina infected erythrocytes, osmotic lysis OD700, 18 h; higher = more signal, called active from +8 up or from −8 down.
Assay [7] is described as follows: S6 kinase pathway phospho-S6 level changes – cell-based, A549, cytoblot, luminescence, serum-stimulated, primary screen (AID 1158).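 Further: serum-stimulated A549 lung adenocarcinoma cells; signal is phosphorylated S6 detected by cytoblot immunostaining with HRP secondary.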 The note with it: 5 h, higher = more signal.
For assay [8], the target named is NADPH oxidase 2 (Homo sapiens) (UniProt P04839). The assay can be described thus: compounds shifting NOX2 Amplex Red fluorescence – cell-based, HEK293-NOX2, PMA-stimulated, NOX inhibitor project, primary screen (AID 1159). Further: test concentration not given here. The note with it: 45 min, higher = more signal, called active from +8 up or from −8 down.
The target in assay [9] is NADPH oxidase 4 (Homo sapiens) (UniProt Q9NPH5). As to the kind of experiment: compounds shifting NOX4 Amplex Red fluorescence – cell-based, HEK293-NOX4, tetracycline-induced, NOX inhibitor project, primary screen (AID 1160). Conditions: HEK293-NOX4, Amplex Red H2O2 fluorescence, 45 min; higher = more signal, called active from +8 up or from −8 down.
Assay [10] deals with NADPH oxidase 5 (Homo sapiens) (UniProt Q96PH1). As to the kind of experiment: compounds shifting NOX5 Amplex Red fluorescence – cell-based, HEK293-NOX5, NOX inhibitor project, primary screen (AID 1161). Conditions: HEK293-NOX5, ionomycin, 45 min, higher = more signal.
NADPH oxidase 5 (Homo sapiens), sequence (Q96PH1 whole entry, looked up): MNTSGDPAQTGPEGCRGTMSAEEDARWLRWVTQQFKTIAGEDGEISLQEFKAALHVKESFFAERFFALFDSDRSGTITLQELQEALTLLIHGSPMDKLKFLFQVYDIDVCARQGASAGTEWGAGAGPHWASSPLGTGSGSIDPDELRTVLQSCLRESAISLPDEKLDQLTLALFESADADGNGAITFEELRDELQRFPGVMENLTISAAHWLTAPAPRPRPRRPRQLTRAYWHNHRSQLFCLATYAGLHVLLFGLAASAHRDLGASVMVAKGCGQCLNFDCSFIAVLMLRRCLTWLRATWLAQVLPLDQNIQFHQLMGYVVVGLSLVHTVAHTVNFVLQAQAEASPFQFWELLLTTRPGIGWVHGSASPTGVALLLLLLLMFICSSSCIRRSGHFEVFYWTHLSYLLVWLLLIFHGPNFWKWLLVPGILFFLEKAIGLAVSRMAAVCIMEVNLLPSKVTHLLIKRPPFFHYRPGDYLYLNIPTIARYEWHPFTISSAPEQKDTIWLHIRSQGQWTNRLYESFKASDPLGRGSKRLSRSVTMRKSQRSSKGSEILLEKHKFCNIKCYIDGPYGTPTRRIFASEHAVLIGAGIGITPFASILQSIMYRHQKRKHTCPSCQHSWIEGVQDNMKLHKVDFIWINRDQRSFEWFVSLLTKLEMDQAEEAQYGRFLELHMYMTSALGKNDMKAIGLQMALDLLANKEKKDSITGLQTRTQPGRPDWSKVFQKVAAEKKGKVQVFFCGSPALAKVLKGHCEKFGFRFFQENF

NADPH oxidase 2 (Homo sapiens), sequence (P04839 whole entry, looked up): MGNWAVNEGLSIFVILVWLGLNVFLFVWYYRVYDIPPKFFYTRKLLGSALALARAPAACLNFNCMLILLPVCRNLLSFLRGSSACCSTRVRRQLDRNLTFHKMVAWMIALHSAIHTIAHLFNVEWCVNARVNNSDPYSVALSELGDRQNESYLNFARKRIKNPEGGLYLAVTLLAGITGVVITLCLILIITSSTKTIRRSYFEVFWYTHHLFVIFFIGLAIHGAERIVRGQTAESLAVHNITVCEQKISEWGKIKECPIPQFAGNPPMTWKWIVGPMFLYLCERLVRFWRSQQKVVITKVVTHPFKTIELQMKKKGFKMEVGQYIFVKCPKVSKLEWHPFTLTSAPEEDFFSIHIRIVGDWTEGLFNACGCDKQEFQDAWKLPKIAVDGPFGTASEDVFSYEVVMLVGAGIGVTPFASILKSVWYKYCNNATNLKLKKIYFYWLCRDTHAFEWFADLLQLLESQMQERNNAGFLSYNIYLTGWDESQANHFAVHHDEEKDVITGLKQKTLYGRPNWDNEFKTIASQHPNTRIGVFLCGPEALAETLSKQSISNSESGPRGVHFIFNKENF
NADPH oxidase 4 (Homo sapiens), sequence (Q9NPH5 whole entry, looked up): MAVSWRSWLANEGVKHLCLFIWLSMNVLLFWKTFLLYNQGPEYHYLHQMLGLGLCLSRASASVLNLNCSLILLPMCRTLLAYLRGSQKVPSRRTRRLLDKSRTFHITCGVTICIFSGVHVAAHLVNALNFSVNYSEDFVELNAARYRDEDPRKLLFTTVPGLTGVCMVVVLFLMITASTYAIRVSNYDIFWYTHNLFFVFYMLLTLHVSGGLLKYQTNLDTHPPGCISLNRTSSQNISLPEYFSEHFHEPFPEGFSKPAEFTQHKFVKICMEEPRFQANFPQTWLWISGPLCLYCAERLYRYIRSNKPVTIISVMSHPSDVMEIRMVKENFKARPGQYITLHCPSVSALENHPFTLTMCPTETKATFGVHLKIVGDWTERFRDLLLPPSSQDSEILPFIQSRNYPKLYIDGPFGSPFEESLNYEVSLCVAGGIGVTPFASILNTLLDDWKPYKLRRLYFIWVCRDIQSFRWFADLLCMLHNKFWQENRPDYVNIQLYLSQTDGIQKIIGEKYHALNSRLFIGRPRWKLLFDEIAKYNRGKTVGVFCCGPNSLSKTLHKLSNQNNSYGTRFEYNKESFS

Regarding `COCCOC(=O)N1C(=O)[C@@]2(c3cc(C#CCC(C(=O)OC)C(=O)OC)ccc31)[C@H](C(=O)N1CCc3cc(OC)c(OC)cc3C1)[C@H]1C(=O)O[C@H](c3ccccc3)[C@H](c3ccccc3)N1[C@@H]2c1ccccc1OCCO`, the z-score in [1] was 1.25 (inactive); in [3], 2.96 (inactive); in assay [4], 1.42 (inactive); in assay [5] it was 0.358 (inactive); in [6], 0.265 (inactive); in assay [7], -0.0797. For the same compound, the z-score in [8] was 1.48 (inactive); in [9], 1.57 (inactive); in assay [10], 0.966. The compound further gave a composite z-score in assay [2] of -0.314.
On to `CC(C)[Si](C#Cc1ccccc1)(O[C@H](c1ccccc1)c1cn(Cc2ccccc2)nn1)C(C)C`, for which the z-score was 1.57 (inactive) in assay [1]; 1.66 (inactive) in assay [3]; 1.53 (inactive) in assay [4]; -1.39 (inactive) in assay [5]; 0.554 (inactive) in assay [6]; 0.0866 in [7]. In addition, the z-score in assay [8] is 0.789 (inactive); in [9], -1.18 (inactive); in assay [10], -2.98. In [2], the composite z-score was -0.275.
Take `COc1ccc(CCNC(=O)[C@@H]2c3ccccc3C(=O)N(Cc3cc(F)cc(C(F)(F)F)c3)[C@H]2c2ccc(CO)cc2)cc1`: the z-score in assay [1] is 0.799 (inactive); in assay [3] it was 3.5 (inactive); in assay [4], 0.69 (inactive); in assay [5], 0.563 (inactive); in assay [6], 0.0614 (inactive); in [7], -0.155. The values for the z-score in assay [8], in [9] and in assay [10] were -2.4 (inactive), -0.0983 (inactive) and -2.21, respectively. The same compound showed a composite z-score in [2] of 0.659.
With `COC(=O)[C@@]1(Cc2ccc(F)cc2)[C@H]2c3cc(C(=O)N4CCCC4)n(CCSCCO)c3C[C@H]2CN1C(=O)c1ccccc1`, the z-score in assay [1] is -0.683 (inactive); in assay [3], 1.37 (inactive); in assay [4], 0.367 (inactive); in assay [5] it was 0.189 (inactive); in [6], 0.618 (inactive); in assay [7], 0.332. Also, the values for the z-score in assay [8], in assay [9] and in [10] were 0.639 (inactive), -0.179 (inactive) and -0.345, respectively. Besides, the composite z-score in assay [2] was 0.433.
For `Cc1cccc([C@H]2C[C@H]3C(Br)=C[C@@]2(CO)C(=O)[C@]32CO2)c1`, the z-score in assay [1] is -0.269 (inactive); in assay [3], -0.131 (inactive); in assay [4], 0.27 (inactive); in assay [5], -0.759 (inactive); in assay [6], -0.063 (inactive); in assay [7], -0.71. Moreover, the z-score is 0.26 (inactive) in [8], 0.711 (inactive) in [9] and -0.0286 in [10]. This compound also displayed a composite z-score in assay [2] of 0.0509.
For `CN(C)CCCCCCNC(=O)[C@@H]1C[C@@H]2C(=O)N[C@@H](CCCC[N+](C)(C)C)C(=O)N2[C@@H]1c1cccc(OCCO)c1`, the z-score was 1.44 (inactive) in assay [1]; 5.12 (inactive) in assay [3]; -0.16 (inactive) in assay [4]; 1.47 (inactive) in assay [5]; -1.04 (inactive) in assay [6]; 2.66 in assay [7]. Besides, the z-score is -0.0444 (inactive) in assay [8], 0.249 (inactive) in assay [9] and 1.55 in [10]. The composite z-score in assay [2] came out at 0.0651.
In the case of `COc1ccc(C(=O)Nc2ccc(CN3C(=O)[C@@]4(O[C@@H](CC(=O)N(CCO)Cc5ccccc5)[C@H]([Si](C)(C)c5ccc(OC)cc5)[C@H]4C)c4ccccc43)cc2)cc1`, the z-score is 1.73 (inactive) in [1]; 16.6 (active) in assay [3]; 2.82 (inactive) in [4]; 0.467 (inactive) in [5]; -0.236 (inactive) in [6]; 1.21 in assay [7]. For the same compound, the z-score was 1.06 (inactive) in assay [8], 1.39 (inactive) in [9] and 2.59 in [10]. The compound also yielded a composite z-score in assay [2] of -0.115.
In the case of `CC[C@@H](O[Si](C#C[Si](C(C)C)(C(C)C)C(C)C)(C(C)C)C(C)C)c1cn([C@H](CO)Cc2ccccc2)nn1`, the z-score in assay [1] is 0.922 (inactive); in assay [3], 0.355 (inactive); in assay [4], 0.49 (inactive); in assay [5], -0.68 (inactive); in [6], 0.0878 (inactive); in assay [7], -0.116. The z-score in assay [8] is -0.69 (inactive); in [9], 0.408 (inactive); in assay [10], -0.133. The compound further gave a composite z-score in [2] of -0.0094.
Turning to `Cc1ccc(S[C@]2(C(=O)NC3CC3)CC(=O)N(C3Cc4ccccc4C3)[C@@H]2c2ccc(CO)cc2I)cc1`, the z-score is 0.933 (inactive) in assay [1]; 5.18 (inactive) in [3]; 0.943 (inactive) in assay [4]; 0.202 (inactive) in assay [5]; 0.254 (inactive) in [6]; -0.256 in assay [7]. For the same compound, the z-score is 1.94 (inactive) in assay [8], -2.66 (inactive) in assay [9] and 1.41 in [10]. This compound showed a composite z-score in [2] of 0.227.
`COc1ccc(C#Cc2ccc3c(c2)[C@]2(C(=O)N3)[C@H](c3ccccc3OCCO)N3[C@H](c4ccccc4)[C@H](c4ccccc4)OC(=O)[C@H]3[C@@H]2C(=O)NC[C@H](O)c2ccccc2)cc1`: the z-score is 1.21 (inactive) in assay [1]; 1.71 (inactive) in assay [3]; 1.71 (inactive) in assay [4]; 0.0857 (inactive) in assay [5]; 1.2 (inactive) in [6]; 0.138 in assay [7]. For the same compound, the z-score in assay [8] was 1.78 (inactive); in [9], 0.243 (inactive); in assay [10] it was 1.32. The compound also yielded a composite z-score in [2] of 0.0147.
`COc1ccc([Si](C)(C)[C@H]2[C@H](CC(=O)N(CCO)Cc3ccccc3)O[C@@]3(C(=O)N(Cc4cccc(N5CCCCC5=O)c4)c4ccccc43)[C@@H]2C)cc1`: the z-score is 1.52 (inactive) in assay [1]; 11.3 (active) in assay [3]; 1.31 (inactive) in assay [4]; 0.4 (inactive) in [5]; -0.553 (inactive) in assay [6]; 2.6 in assay [7]. The figures for the z-score in [8], in assay [9] and in assay [10] were 0.0671 (inactive), 0.591 (inactive) and 2.24, respectively. Moreover, the composite z-score in assay [2] was found to be 0.109.
Turning to `[N-]=[N+]=Nc1ccccc1C[C@]1(C(N)=O)COC(c2ccc(OCCCO)cc2)=N1`, the z-score in assay [1] is -0.142 (inactive); in assay [3], 24.7 (active); in assay [4], 9.16 (active); in assay [5], 1.56 (inactive); in assay [6], 0.0294 (inactive); in assay [7] it was 1.84. Also, the values for the z-score in assay [8], in assay [9] and in [10] were -2.14 (inactive), -1.48 (inactive) and -2.48, respectively. The composite z-score in assay [2] is 0.146.
Consider `COC(=O)[C@@]1(Cc2ccc(F)cc2)[C@H]2c3cc(C(=O)N(C)C)n(Cc4ccc(C(F)(F)F)nc4)c3C[C@H]2CN1C(=O)c1ccccc1`, for which the z-score is -1 (inactive) in assay [1]; 1.93 (inactive) in [3]; 0.844 (inactive) in [4]; 0.893 (inactive) in assay [5]; 0.987 (inactive) in [6]; -0.0002 in assay [7]. Moreover, the z-score is 0.267 (inactive) in assay [8], 0.32 (inactive) in assay [9] and 0.568 in assay [10]. The composite z-score in assay [2] came to 0.589.
